In PubChem BioAssay (NCI):
Compounds without any hit were thinned out: in the full panel of roughly 83,000, 20% have a hit.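 Cell lines were cultured in 96-well plates, exposed to a single compound concentration, and assessed for percent growth 48 hours later.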 Activity calls are given as the source filed them. Rule for the calls: active = growth percent below 10; inactive = the rest.

Experiments:
Assay in all cases: NCI-60 one-dose screen, 48 h (100 = growth as untreated, 0 = no growth, -100 = all killed)
Settings in all cases: 10 µM unless noted
SK-MEL-2 melanoma = tested on: SK-MEL-2 melanoma
EKVX NSCLC = tested on: EKVX NSCLC
SN12C renal = tested on: SN12C renal
UO-31 renal = tested on: UO-31 renal
TK-10 renal = tested on: TK-10 renal
ACHN renal = tested on: ACHN renal
CAKI-1 renal = tested on: CAKI-1 renal
A498 renal = tested on: A498 renal
CCRF-CEM leukemia = tested on: CCRF-CEM leukemia

Measured: growth

COc1cc(NS(=O)(=O)c2ccc(-c3cnc(C4CC4)o3)cc2)ccc1F
active: A498 renal -6.34%
inactive: SK-MEL-2 melanoma 54.2% | EKVX NSCLC 33% | SN12C renal 41.1% | UO-31 renal 37.1% | TK-10 renal 43.8% | ACHN renal 37.3% | CAKI-1 renal 35.4% | CCRF-CEM leukemia 19.5%

N=C(N)c1ccc(-c2ccc(-c3ccc(Cl)cc3Cl)s2)cc1
active: ACHN renal -28% | CAKI-1 renal -67.3% | CCRF-CEM leukemia -3.15%
inactive: SK-MEL-2 melanoma 104% | EKVX NSCLC 63.5% | SN12C renal 16% | UO-31 renal 21.8% | TK-10 renal 110% | A498 renal 86.3%

CCO/C=N/C1=C(C#N)C(c2ccc(Cl)cc2)c2sc3c(F)cccc3c2O1 (centres undefined)
inactive: SK-MEL-2 melanoma 14.2% | EKVX NSCLC 75.7% | SN12C renal 79.7% | UO-31 renal 66% | TK-10 renal 88.1% | ACHN renal 92.3% | CAKI-1 renal 41.3% | A498 renal 56.5% | CCRF-CEM leukemia 38.1%

O=C1/C(=C/c2ccccc2Br)COc2ccc(O)cc21
inactive: SK-MEL-2 melanoma 107% | EKVX NSCLC 96.6% | SN12C renal 49.5% | UO-31 renal 58.8% | TK-10 renal 105% | ACHN renal 74.6% | CAKI-1 renal 72.5% | A498 renal 113%
active: CCRF-CEM leukemia 3.07%

O=C(CN1C(=O)S/C(=C\c2ccccc2)C1=O)Nc1ncc(Cc2ccccc2Cl)s1
inactive: SK-MEL-2 melanoma 102% | EKVX NSCLC 108% | SN12C renal 102% | UO-31 renal 75.1% | TK-10 renal 103% | ACHN renal 92% | CAKI-1 renal 78.2% | A498 renal 112% | CCRF-CEM leukemia 97.7%

CS(=O)(=O)c1ccc(-c2cnn3ccc(-c4cccc(S(=O)(=O)C5CC5)c4)nc23)cc1
inactive: SK-MEL-2 melanoma 49.4% | EKVX NSCLC 67.4% | SN12C renal 55.3% | UO-31 renal 49.8% | TK-10 renal 45.8% | ACHN renal 54.7% | CAKI-1 renal 52.2% | A498 renal 30% | CCRF-CEM leukemia 21.3%

OCCn1cc(-c2nc(-c3c[nH]c4ncccc34)cs2)c2ccccc21
inactive: SK-MEL-2 melanoma 98.6% | EKVX NSCLC 32% | SN12C renal 80% | UO-31 renal 37.8% | TK-10 renal 82.5% | ACHN renal 69.3% | CAKI-1 renal 73.7% | A498 renal 34.7% | CCRF-CEM leukemia 84.8%

Cc1nc2sc(C(=O)Nc3cccc(Br)c3)c(N)c2cc1C(O)c1ccccc1 (centres undefined)
active: A498 renal 5.68%
inactive: SK-MEL-2 melanoma 47.2% | EKVX NSCLC 48.5% | SN12C renal 22.4% | UO-31 renal 48.4% | TK-10 renal 58% | ACHN renal 33.2% | CAKI-1 renal 46.4% | CCRF-CEM leukemia 15.7%

C=C1C(=O)O[C@H]2[C@H]1CC/C(COC(=O)C(=O)c1cn(C)c3ccc(Cl)cc13)=C\CC[C@@]1(C)O[C@@H]21
active: SK-MEL-2 melanoma -60.8% | EKVX NSCLC -59.5% | SN12C renal -69% | UO-31 renal -93.5% | TK-10 renal -91.1% | ACHN renal -91.8% | CAKI-1 renal -75.7% | A498 renal -96.9% | CCRF-CEM leukemia -34.9%

Cc1c2cnccc2c(C)c2c1c1cc(C#N)ccc1n2C
active: SK-MEL-2 melanoma -75.4% | EKVX NSCLC -3.54% | SN12C renal -5.29% | UO-31 renal -4.29% | TK-10 renal -13% | ACHN renal -2.32% | CAKI-1 renal 6.63% | A498 renal -65.6% | CCRF-CEM leukemia -16.8%

O=C(CSc1nc2ccc([N+](=O)[O-])cc2[nH]1)Nc1ccc([N+](=O)[O-])cc1
inactive: EKVX NSCLC 20.3% | TK-10 renal 31.8% | ACHN renal 21.4% | CAKI-1 renal 12.7% | CCRF-CEM leukemia 16.8%
active: SK-MEL-2 melanoma -5.26% | SN12C renal 9.04% | UO-31 renal 9.43% | A498 renal -6.66%

COC12C=C/C(=C(/C(=O)OCc3ccncn3)C(=O)CCCCCCCCC3(OC)C=C/C(=C(/C(=O)OCc4ccncn4)C(=O)CCCCCCCC1)O3)O2
active: EKVX NSCLC -15.5% | SN12C renal -10.7% | UO-31 renal -50.7% | TK-10 renal 9.83% | ACHN renal -74.8% | CAKI-1 renal -28.4% | A498 renal -86.3% | CCRF-CEM leukemia -15.2%
inactive: SK-MEL-2 melanoma 11.6%

CCSC(SCC)c1ccc(Cl)cc1
inactive: SK-MEL-2 melanoma 116% | EKVX NSCLC 106% | SN12C renal 99.7% | UO-31 renal 92.5% | TK-10 renal 116% | ACHN renal 107% | CAKI-1 renal 82.9% | A498 renal 93.4% | CCRF-CEM leukemia 108%

CCCOC(=O)Nc1nc2ccc(SCC(C)C)cc2s1
inactive: SK-MEL-2 melanoma 48.6% | EKVX NSCLC 52.3% | SN12C renal 44.4% | UO-31 renal 44.8% | TK-10 renal 50.4% | ACHN renal 51.9% | CAKI-1 renal 49.1% | A498 renal 40.8% | CCRF-CEM leukemia 22.9%

O=S(=O)(NCCNc1nccc(-c2c(-c3ccc(F)c(O)c3)nc3occn23)n1)c1ccc(Cl)cc1
inactive: SK-MEL-2 melanoma 42.2% | EKVX NSCLC 104% | SN12C renal 80.7% | UO-31 renal 81.6% | TK-10 renal 122% | ACHN renal 76.5% | CAKI-1 renal 92.7% | A498 renal 97.9% | CCRF-CEM leukemia 70.7%

C=CCn1c(SCC(=O)Nc2ccc(C(=O)/C=C/c3ccc(Cl)cc3)cc2)nnc1-c1ccc(Br)cc1
inactive: SK-MEL-2 melanoma 76.4% | EKVX NSCLC 101% | SN12C renal 80.3% | UO-31 renal 67.9% | TK-10 renal 83.3% | ACHN renal 78.3% | CAKI-1 renal 74.5% | A498 renal 74.6% | CCRF-CEM leukemia 79.7%

COc1cc(-c2csc(NC(=O)c3ccc(N4CCOCC4)c(C(F)(F)F)c3)n2)cc(OC)c1OC
inactive: SK-MEL-2 melanoma 23% | EKVX NSCLC 33.7% | SN12C renal 48.9% | UO-31 renal 15.4% | TK-10 renal 64.5% | ACHN renal 21.6% | CAKI-1 renal 36.4% | A498 renal 56.7% | CCRF-CEM leukemia 14.2%

COc1cc2c(c(OC)c1OC)CCC(c1cccc(NC(=O)c3ccc(Br)cc3)c1)O2 (centres undefined)
inactive: SK-MEL-2 melanoma 87.4% | EKVX NSCLC 77.2% | SN12C renal 85.7% | UO-31 renal 66.6% | TK-10 renal 89.9% | ACHN renal 91.2% | CAKI-1 renal 90.3% | A498 renal 69.3% | CCRF-CEM leukemia 67%

Nc1ncnc2c1C(c1ccccc1)c1ccc3ccccc3c1O2 (centres undefined)
inactive: SK-MEL-2 melanoma 91.1% | EKVX NSCLC 90.6% | SN12C renal 73.6% | UO-31 renal 56.5% | TK-10 renal 96% | ACHN renal 80.9% | CAKI-1 renal 81.1% | A498 renal 94.7% | CCRF-CEM leukemia 91.6%

CCCC/C(CC)=N\NS(=O)(=O)c1ccc([N+](=O)[O-])cc1
inactive: SK-MEL-2 melanoma 94.6% | EKVX NSCLC 102% | SN12C renal 102% | UO-31 renal 83.3% | TK-10 renal 93.4% | ACHN renal 104% | CAKI-1 renal 96.9% | A498 renal 96.3% | CCRF-CEM leukemia 87.1%

O=C(Nc1ccccc1)Nc1ncnc2c1ncn2-c1ccc(Cl)cc1
inactive: SK-MEL-2 melanoma 107% | EKVX NSCLC 86.7% | SN12C renal 63.1% | UO-31 renal 70.3% | TK-10 renal 58.9% | ACHN renal 69.5% | CAKI-1 renal 93.9% | A498 renal 91% | CCRF-CEM leukemia 94.2%

O=C(O)c1cn(C2CC2)c2cc(N3CCN(C(=O)N(c4ccccc4)c4nc(-c5ccccc5)cs4)CC3)c(F)cc2c1=O
inactive: EKVX NSCLC 16.9% | TK-10 renal 38.3% | CCRF-CEM leukemia 10.9%
active: SK-MEL-2 melanoma -18.3% | SN12C renal 1.06% | UO-31 renal 5.23% | ACHN renal -79.1% | CAKI-1 renal 6.68% | A498 renal 3.2%

COc1cc(C2CC(c3ccc(Nc4nc(Nc5ccc(Cl)cc5)nc(Nc5ccc(Cl)cc5)n4)cc3)=NN2C(C)=O)cc(OC)c1OC (centres undefined)
inactive: SK-MEL-2 melanoma 80.4% | EKVX NSCLC 94% | SN12C renal 102% | UO-31 renal 84.8% | TK-10 renal 118% | ACHN renal 96.7% | CAKI-1 renal 90.4% | A498 renal 113% | CCRF-CEM leukemia 101%

CCCCNC(=O)CC1=C(C)/C(=C/c2[nH]c(-c3ccc[nH]3)cc2OC)N=C1C
active: UO-31 renal -5.12% | CAKI-1 renal 4.74% | A498 renal 3.74%
inactive: SK-MEL-2 melanoma 22.1% | EKVX NSCLC 36.4% | SN12C renal 35.3% | TK-10 renal 33.5% | ACHN renal 13.7% | CCRF-CEM leukemia 27.2%

CC(=O)N1N=C(c2ccc(Nc3nc(Nc4ccccc4)nc(Nc4ccccc4)n3)cc2)CC1c1cccc([N+](=O)[O-])c1 (centres undefined)
inactive: SK-MEL-2 melanoma 60.6% | EKVX NSCLC 77.3% | SN12C renal 96.3% | UO-31 renal 63.9% | TK-10 renal 127% | ACHN renal 94.2% | CAKI-1 renal 91.7% | A498 renal 94.5% | CCRF-CEM leukemia 94.3%

CC(=O)N1N=C(c2ccc(Nc3nc(Nc4ccccc4)nc(Nc4ccccc4)n3)cc2)CC1c1ccccc1 (centres undefined)
inactive: SK-MEL-2 melanoma 58.6% | EKVX NSCLC 79.7% | SN12C renal 99.6% | UO-31 renal 73.5% | TK-10 renal 87.7% | ACHN renal 93.5% | CAKI-1 renal 90.2% | A498 renal 82.4% | CCRF-CEM leukemia 68.2%
